Laboratory results reported in PubChem BioAssay AID1159580 (chemical genetic matrix, 2015).
The campaign covered roughly 5,500 compounds. About 2,000 (36%) were called active. Roughly 18% stayed inconclusive and do not appear here. No stated cut-off is given here; in the data, active means normalized growth mostly below about 0.91 (no sharp cut-off); inconclusive means no clear call, values can overlap the other calls; inactive means mostly above about 0.92. Some of the results follow.

Assay: chemical genetic growth profiling, strain panel (AID 1159580);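 further: tested at 20 µM; growth read once vehicle control cultures reached saturation at 30 °C; 1 = growth at the plate median or of vehicle wells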
Details: S. cerevisiae deletion strains, growth OD

Measured: normalized growth

C[C@]12CCC3C(CC[C@H]4C[C@H](OS(=O)(=O)O)CC[C@]34C)C1CCC2=O (some centres not stated)
active: locus YOR265W, strain rbl2, stronger effect = lower value 1.08 [resistant]
inactive: locus YAL021C, strain ccr4, stronger effect = lower value 1.02 | locus YAL026C, strain drs2, stronger effect = lower value 1.05 | locus YAL030W, strain snc1, stronger effect = lower value 1.05 | locus YBL061C, strain skt5, stronger effect = lower value 1.05 | locus YBR009C, strain hhf1, stronger effect = lower value 1.06 | locus YBR023C, strain chs3, stronger effect = lower value 1.05 | locus YBR171W, strain sec66, stronger effect = lower value 1.08 | locus YBR231C, strain swc5, stronger effect = lower value 1.06 | locus YBR279W, strain paf1, stronger effect = lower value 1.03 | locus YCL011C, strain gbp2, stronger effect = lower value 1.05 | locus YCL016C, strain dcc1, stronger effect = lower value 1.04 | locus YCL061C, strain MRC1, stronger effect = lower value 1.05 | locus YCL069W, strain vba3, stronger effect = lower value 1.04 | locus YCR088W, strain abp1, stronger effect = lower value 1.04 | locus YDL005C, strain med2, stronger effect = lower value 1.06 | locus YDL040C, strain nat1, stronger effect = lower value 1.04 | locus YDR001C, strain nth1, stronger effect = lower value 1.04 | locus YDR069C, strain doa4, stronger effect = lower value 1.05 | locus YDR137W, strain rgp1, stronger effect = lower value 1.05 | locus YDR159W, strain sac3, stronger effect = lower value 1.08 | locus YDR195W, strain ref2 1.06 | locus YDR297W, strain sur2, stronger effect = lower value 1.05 | locus YDR334W, strain swr1, stronger effect = lower value 1.05 | locus YDR335W, strain msn5, stronger effect = lower value 1.04 | locus YDR392W, strain spt3, stronger effect = lower value 1.07 | locus YEL003W, strain gim4, stronger effect = lower value 1.03 | locus YEL037C, strain rad23, stronger effect = lower value 1.04 | locus YEL061C, strain CIN8 (second series), stronger effect = lower value 1.05 | locus YER015W, strain faa2, stronger effect = lower value 1.05 | locus YER016W, strain bim1, stronger effect = lower value 1.04 | locus YER111C, strain swi4, stronger effect = lower value 1.06 | locus YER155C, strain BEM2 (second series), stronger effect = lower value 1.06 | locus YFR010W, strain ubp6, stronger effect = lower value 1.05 | locus YGL167C, strain pmr1, stronger effect = lower value 1.06 | locus YGL173C, strain kem1, stronger effect = lower value 1.04 | locus YGL227W, strain vid30, stronger effect = lower value 1.05 | locus YGL240W, strain doc1, stronger effect = lower value 1.04 | locus YGL253W, strain hxk2, stronger effect = lower value 1.04 | locus YHR013C, strain ard1, stronger effect = lower value 1.12 | locus YHR027C, strain rpn1, stronger effect = lower value 1.05 | locus YHR142W, strain chs7, stronger effect = lower value 1.05 | locus YJL092W, strain hpr5, stronger effect = lower value 1.05 | locus YJL095W, strain BCK1 (second series), stronger effect = lower value 1.04 | locus YJL115W, strain asf1, stronger effect = lower value 1.06 | locus YJL129C, strain trk1, stronger effect = lower value 1.11 | locus YJL154C, strain vps35, stronger effect = lower value 1.04 | locus YJL164C, strain tpk1, stronger effect = lower value 1.05 | locus YJL166W, strain qcr8, stronger effect = lower value 1.05 | locus YJL187C, strain SWE1, stronger effect = lower value 1.05 | locus YKL160W, strain elf1, stronger effect = lower value 1.03 | locus YKR026C, strain gcn3, stronger effect = lower value 1.06 | locus YKR091W, strain srl3, stronger effect = lower value 1.04 | locus YLL001W, strain dnm1, stronger effect = lower value 1.05 | locus YLL026W, stronger effect = lower value 1.05 | locus YLL041C, strain sdh2, stronger effect = lower value 1.05 | locus YLR027C, strain aat2, stronger effect = lower value 1.05 | locus YLR221C, strain rsa3, stronger effect = lower value 1.05 | locus YLR258W, strain gsy2, stronger effect = lower value 1.06 | locus YLR262C, strain YPT6 (second series), stronger effect = lower value 1.04 | locus YLR320W, strain mms22, stronger effect = lower value 1.06 | locus YLR342W, strain FKS1, stronger effect = lower value 1.06 | locus YLR357W, strain rsc2, stronger effect = lower value 1.06 | locus YLR370C, strain arc18, stronger effect = lower value 1.05 | locus YLR384C, strain iki3, stronger effect = lower value 1.05 | locus YML120C, strain ndi1, stronger effect = lower value 1.05 | locus YMR058W, strain fet3, stronger effect = lower value 1.04 | locus YMR125W, strain sto1, stronger effect = lower value 1.05 | locus YMR129W, stronger effect = lower value 1.05 | locus YMR205C, strain PFK2, stronger effect = lower value 1.07 | locus YMR231W, strain pep5, stronger effect = lower value 1.03 | locus YNL071W, strain lat1, stronger effect = lower value 1.05 | locus YNL209W, strain ssb2, stronger effect = lower value 1.04 | locus YNL248C, strain rpa49, stronger effect = lower value 1.04 | locus YNL322C, strain KRE1 (second series), stronger effect = lower value 1.04 | locus YNR049C, strain mso1, stronger effect = lower value 1.05 | locus YOR001W, strain rrp6, stronger effect = lower value 1.04 | locus YOR070C, strain gyp1, stronger effect = lower value 1.06 | locus YOR080W, strain dia2, stronger effect = lower value 1.07 | locus YOR083W, strain WHI5, stronger effect = lower value 1.04 | locus YOR106W, strain vam3, stronger effect = lower value 1.03 | locus YOR270C, strain vph1, stronger effect = lower value 1.1 | locus YOR290C, strain snf2, stronger effect = lower value 1.04 | locus YPL051W, strain arl3, stronger effect = lower value 1.05 | locus YPL078C, strain atp4, stronger effect = lower value 1.03 | locus YPL106C, strain sse1, stronger effect = lower value 1.1 | locus YPL240C, strain hsp82, stronger effect = lower value 1.04
